Experimental findings from PubChem BioAssay (NCATS) are described below.

The structures appear in SMILES notation. Records with an inconclusive call do not appear. A call without a number means that no potency is given here. Calls of active or inactive are those of the source. Calls follow the shape of the dose curve; as a rule, active = well fitted cell-killing curve with a large enough effect; inconclusive = small, poorly fitted or top-dose-only effect; inactive = flat fitted curve, though single readings scatter.
Potency is read from the fitted curve at half-maximal effect.

This assay in a line: Cell Viability - LYMP2-018 (AID 985).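 Also: compound exposure lasted 24 hr at 37 °C; nearly all actives have a fitted effect of over 50% in size.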 To be noted: LYMP2-018 lymphoblastoid cells, viability (qHTS); series mostly up to 92.2 µM. The text has this: NIH Chemical Genomics Center [NCGC]
NIH Molecular Libraries Screening Centers Network [MLSCN]
National Institutes of Environmental Health Sciences [NIEHS]
National Toxicology Program [NTP]
We have developed a 1536-well cell-based assay for quantitative high throughput screening (qHTS) against a number of cell lines to determine in vitro cytotoxicity of small molecules. This particular assay uses a human lymphoblastoid cell line (LYMP2-018) purchased from Coriell Institute for Medical Research.
NCGC Assay Protocol Summary:
The CellTiter-Glo luminescent cell viability assay (Promega) is a homogeneous method to measure the number of viable cells in culture. The end point readout of this assay is based on quantitation of intracellular ATP, an indicator of metabolic activity, using the luciferase reaction. Luciferase catalyzes the oxidation of beetle Luciferin to oxyluciferin and light in the presence of ATP. The luminescent signal is proportional to amount of ATP present.
Using the CellTiter-Glo luminescent cell viability assay, the amount of cellular ATP was measured in the lymphoblastoid cell line with complete culture medium following compound treatment for 24 hours. The assay was performed in opaque white Kalypsys 1536-well plates. In the screen, tetraoctylammonium bromide was used as positive control. Library compounds were measured for their ability to cause acute toxicity in the cell line, as reflected by a decrease in intracellular ATP levels, in a concentration-dependent manner. […] AC50 values were determined from concentration-response data modeled with the standard Hill equation.
qHTS protocol for CellTiter Glo lymphoblastoid cellular assay
[Step] [Parameter] [Value] [Description]
1. Reagent; 5 uL; 2500 lymphoblastoid cells/well
2. Time; 5 hr; 37 C incubation
4. Controls; 23 nL; Tetraoctylammonium bromide 6.4pM to 92 uM
5. Time; 24 hr; 37 C incubation
6. Reagent; 5 uL; CellTiter Glo reagent
7. Time; 30 min; Room Temperature
8. Detection; Luminescence; Viewlux plate reader
Keywords: cell viability, cytotoxicity, lymphoblastoid cell line, luminescence, NTPHTS, NTPHTS_NCGC, NIEHS, DSSTox, MLSMR, MLSCN, NIH Roadmap, qHTS, NCGC
Take `Oc1cc(Cl)cc(Cl)c1Cl`: the Potency entry was “inactive”. As for `C=CC(=O)OCCCCCCOC(=O)C=C`, the Potency was 39.8 µM (active). In the case of `C=Cc1cccc(C)c1`, the Potency entry was “inactive”. As to `O=[N+]([O-])c1cccc(I)c1`, the Potency result was “inactive”.

As for `O=C(O)/C=C/c1ccc(/C=C/C(=O)O)cc1`, the Potency result was “inactive”.

`CCCCCCCC/C=C\CCCCCCCC(=O)N(CCO)CCO`: the Potency entry was “inactive”. For the compound `CC(CCC(=O)O)(c1ccc(O)cc1)c1ccc(O)cc1`, the Potency entry was “inactive”. For `Oc1ccc(O)c2c(O)cccc12` the value was 50.1 µM (active). Turning to `C/C=C/C=C/C=O`, the Potency was 39.8 µM (active).

With `COc1ccc([N+](=O)[O-])cc1N`, the Potency result was “inactive”. For `CCCCC(CC)COC(=O)COc1ccc(Cl)cc1Cl` (stereo not given) the value was “inactive”; for `CCC(Cl)CC(Cl)C(Cl)C(Cl)C(Cl)C(C)Cl` (stereo not given), “inactive”; for `Nc1cc(C(=O)O)c(O)c(S(=O)(=O)O)c1`, “inactive”.

For `CCCCOC(=O)COc1ccc(Cl)cc1Cl`, the Potency entry was “inactive”.

As for `CN(C)c1ccc(Cc2ccc(N(C)C)cc2)cc1`, the Potency result is “inactive”.

Turning to `CCCCC(CC)COP(=O)(OCC(CC)CCCC)OCC(CC)CCCC` (stereo not given), the Potency result was “inactive”.

In the case of `Cc1ccc(N)cc1[N+](=O)[O-]`, the Potency result was “inactive”. For `C[Si](C)(C)Cl` the value was “inactive”; for `CN(C)c1ccc(C(=N)c2ccc(N(C)C)cc2)cc1`, 39.8 µM (active). On to `CC(=O)CC(=O)Nc1ccccc1`, for which the Potency result was “inactive”. For `CC1=C(/C=C/C(C)=C/C=C/C(C)=C/C=O)C(C)(C)CCC1` the value was 39.8 µM (active); for `Oc1cc2c(cc1O)[C@H]1c3ccc(O)c(O)c3OC[C@@]1(O)C2`, 31.6 µM (active). Turning to `Brc1ccc(-c2ccccc2)cc1`, the Potency result was “inactive”. With `Cc1cc2nc(N)sc2cc1C`, the Potency entry is “inactive”.

Turning to `NC(=O)c1ccc([N+](=O)[O-])cc1`, the Potency entry is “inactive”.

Regarding `Nc1ccccc1O`, the Potency entry is “inactive”. For `c1ccc(SCCSc2ccccc2)cc1` the value was “inactive”; for `CC(/C=C/C=C(C)/C=C/C(=O)O)=C\C=C\C=C(C)\C=C\C=C(C)\C=C\C(=O)O`, “inactive”. For `Cc1cc(=O)oc2cc(O)cc(O)c12` the value was “inactive”; for `c1ccc(Nc2cccc3ccccc23)cc1`, “inactive”. For `Oc1ccc2c(c1)OCO2` the value was “inactive”; for `CC(=O)OC1CC(C)OC(C)O1` (stereo not given), “inactive”; for `Nc1cc([N+](=O)[O-])ccc1O`, “inactive”. Consider `CCNC(=S)NCC`, for which the Potency entry was “inactive”. For `C/C(Cl)=C/CCl` the value was “inactive”. For `Cc1c(N)cccc1Cl` the value was “inactive”; for `CCCCCCCCOc1ccc(C(=O)O)cc1`, “inactive”. For `CC(C)OCC1CO1` (stereo not given) the value was “inactive”.

For `C=C(C#N)C(=O)OCC`, the Potency entry was “inactive”. For `Brc1cc(Br)c(Oc2cc(Br)c(Br)cc2Br)cc1Br` the value was “inactive”.
